# Measurements published in PubChem BioAssay (NCATS).
# Results filed as inconclusive are left out. Active and inactive are the calls of the source. Calls follow the shape of the dose curve; as a rule, active = well fitted inhibition curve with a large enough effect; inconclusive = small, poorly fitted or top-dose-only effect; inactive = no such curve, though single readings can be large or run the other way.
# Experiment: qHTS assay for measurement of the activity of small molecule inhibitors on Zika virus induced Caspase-3 activity in human iPSC derived neural progenitor cells (hNPCs) (AID 1224857); also: nearly all actives have a fitted effect of over 65% in size
# Conditions: hNPCs ZIKV-induced caspase-3/7, Caspase-Glo luminescence, 6 h; series mostly up to 45.7 µM
# Excerpt: National Center for Advancing Translational Sciences [NCATS]
# Johns Hopkins University School of Medicine
# Increase in the Caspase-3 activity indicates an activation of apoptosis cell death pathway caused by Zika virus infection in certain types of neuronal cells including human neural progenitor cells (hNPCs), astrocytes, and astrocytoma cell line (SNB-19). This cell-based caspase-3 activity assay measures the increased caspase-3 activity in the human iPSC derived neural progenitor cells (hNPCs) after a 6-hour Zika virus infection with a luminescence readout. A decrease in the luminescence signal in this assay by small molecule treatment indicates an inhibitory effect of that small molecule on the Zika virus induced caspase-3 activity that may correlate with its effect on reduction of Zika virus caused cell death.
# The medium for hNPCs consists of DMEM/F12, N2 supplement (ThermoFisher, Cat.# 17502048), NEAA (ThermoFisher, Cat. # 11140050), 2 ug/ml heparin, 2 uM cyclopamine, and B27 (ThermoFisher, Cat. # 17504044). A Caspase-Glo 3/7 assay kit (catalog number G8092; Promega, Madison, WI) was used to detect caspase-3 activity induced by Zika virus infection in human cells. The reagent mixture was reconstituted as described in the protocol from the manufacturer. Polystyrene tissue culture treated and PDL coated white plates were obtained from Greiner Bio-One (Monroe, NC). Cells were seeded in 384- or 1536-well assay plates and cultured at 37 C with 5% CO2 for 16 to 20 hours. The typical cell seeding density in the 1536-well plate assay is 350 cells/well in 3 ul medium for hNPCs in tissue culture treated plates. Compounds were added to cells and incubated for one hour before addition of ZIKV solution to cells (2 FFU/cell). After incubation at 37 C with 5% CO2 for 6 hours, the reagent mixture of Caspase-Glo 3/7 assay kit was added to each well, followed by incubation at room temperature for 30 minutes. The luminescence intensity of the assay plates was measured using a ViewLux plate reader (PerkinElmer). Data were normalized by using the cell-containing wells without ZIKV as a negative control (0% induction of caspase 3/7 activity) and wells containing ZIKV infected cells (Caspase-3 activity induced) as a positive control (100% induction of caspase 3 activity). The percentage inhibitions of the increased Caspase-3 activity by small molecule inhibitors were then calculated.
row,SMILES,outcome
1,C[N+](C)(C)CCOC(N)=O,inactive
2,C[N+](C)(C)CCCCCCCCCC[N+](C)(C)C,inactive
3,CN(C)C(=O)Oc1ccc[n+](C)c1,inactive
4,CN(C)CC/C=C1\c2ccccc2COc2ccccc21,inactive
5,CCN1CCC[C@H]1CNC(=O)c1c(O)c(Cl)cc(Cl)c1OC,inactive
6,COc1cc(C(=O)OCCCN2CCCN(CCCOC(=O)c3cc(OC)c(OC)c(OC)c3)CC2)cc(OC)c1OC,inactive
7,OCCN1CCN(CCCN2c3ccccc3C=Cc3ccccc32)CC1,inactive
8,CCc1c(C)[nH]c2c1C(=O)C(CN1CCOCC1)CC2 (stereo not given),inactive
9,CC(C(=O)O)c1ccc(CC2CCCC2=O)cc1 (stereo not given),inactive
10,CCCN(CCC)CCc1cccc2c1CC(=O)N2,inactive
11,COC(=O)C1=C(C)NC(C)=C(C(=O)OCCN(C)Cc2ccccc2)C1c1cccc([N+](=O)[O-])c1 (stereo not given),inactive
12,C[N+](C)(C)CCOC(=O)CCC(=O)OCC[N+](C)(C)C,inactive
13,Cc1ccc(/C(=C\CN2CCCC2)c2ccccn2)cc1,inactive
14,COCCc1ccc(OCC(O)CNC(C)C)cc1 (stereo not given),inactive
15,C[C@]12C=CC(=O)C=C1CC[C@H]1[C@@H]3C[C@@H](O)[C@](O)(C(=O)CO)[C@@]3(C)C[C@H](O)[C@@]12F,inactive
16,CNC1(C)C2CCC(C2)C1(C)C (stereo not given),inactive
17,CCCC(C(=O)OCCN(CC)CC)(c1ccccc1)c1ccccc1,inactive
18,CCCCOCCOCCOCc1cc2c(cc1CCC)OCO2,inactive
19,CCc1cccc(N(C)C(N)=Nc2cccc3ccccc23)c1,inactive
20,CN1CCN(CC(=O)N2c3ccccc3C(=O)Nc3cccnc32)CC1,inactive

row,SMILES,outcome
1,C#CCN(C)CCCOc1ccc(Cl)cc1Cl,inactive
2,CC(C)NNC(=O)c1ccncc1,inactive
3,CC(C)COCC(CN(Cc1ccccc1)c1ccccc1)N1CCCC1 (stereo not given),inactive
4,CC(=O)Oc1cc(C(C)C)c(OCCN(C)C)cc1C,inactive
5,CN1C(=O)CC[C@H]1c1cccnc1,inactive
6,CC(C)[N+](C)(CCOC(=O)C1c2ccccc2Oc2ccccc21)C(C)C,inactive
7,COc1cc(Cc2cnc(N)nc2N)cc(OC)c1OC,inactive
8,C[C@]12CCC(=O)C=C1CC[C@@H]1[C@@H]2CC[C@@]2(C)[C@H]1CC[C@]2(O)C(=O)CO,inactive
9,CNCCC(Oc1ccccc1OC)c1ccccc1 (stereo not given),inactive
10,NC(=O)c1ncn([C@@H]2O[C@H](CO)[C@@H](O)[C@H]2O)c1O,inactive
11,CC(N=C(NC#N)Nc1ccncc1)C(C)(C)C (stereo not given),inactive
12,NC(=Nc1ccccc1)Nc1ccccc1,inactive
13,Cc1nc2c([nH]1)c(=O)n(C)c(=O)n2Cc1ccco1,inactive
14,C[n+]1cc2c3c(ccc2c2ccc4cc5c(cc4c21)OCO5)OCO3,inactive
15,CC(=O)[C@]1(O)Cc2c(O)c3c(c(O)c2[C@@H](O[C@H]2C[C@H](N)[C@H](O)[C@H](C)O2)C1)C(=O)c1ccccc1C3=O,inactive
16,COC(=O)C1=C(C)NC(C)=C(C(=O)OC(C)(C)CN(C)CCC(c2ccccc2)c2ccccc2)C1c1cccc([N+](=O)[O-])c1 (stereo not given),inactive
17,C[C@]12CCC(=O)C=C1CC[C@@H]1[C@@H]2C(=O)C[C@@]2(C)[C@H]1CC[C@]2(O)C(=O)CO,inactive
18,Cc1nc2ccccn2c(=O)c1CCN1CCC(C(=O)c2ccc(F)cc2)CC1,inactive
19,CN(C)C/C=C(/c1ccc(Br)cc1)c1cccnc1,inactive
20,Cc1nc2sccn2c(=O)c1CCN1CCC(=C(c2ccc(F)cc2)c2ccc(F)cc2)CC1,inactive
